Results taken from PubChem BioAssay AID493194 (Broad Institute, 2011).
Results with a measured potency or affinity are listed apart. Results filed as inconclusive are left out. Activity calls are given as the source filed them.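 Rule for the calls: active = a valid curve of falling signal whose half-effect concentration is at most ten times the top tested dose; inconclusive = flat curve at 30 to 70% inhibition, or poor fit; inactive = signal rise, flat within 30%, or potency beyond limit.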

What follows are molecules tested against Scavenger receptor class B member 1 (Mus musculus) (UniProt Q61009) (assay: inhibitors of SR-BI mediated HDL lipid uptake, dose response, ldlA[mSR-BI] cells, fluorescence, cherry pick (AID 493194;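 note: CHO cells lacking LDL receptor and overexpressing mouse SR-BI; cellular uptake of fluorescently labeled HDL measured as cell fluorescence; 0% = median of neutral control wells and -100% = median of positive control wells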)). Details: CHO ldlA[mSR-BI] DiI-HDL uptake fluorescence, 3 h; series mostly up to 35 µM; activity change, negative = inhibition: at the top concentration.
Chain of Scavenger receptor class B member 1 (Mus musculus) (Q61009 whole entry, looked up): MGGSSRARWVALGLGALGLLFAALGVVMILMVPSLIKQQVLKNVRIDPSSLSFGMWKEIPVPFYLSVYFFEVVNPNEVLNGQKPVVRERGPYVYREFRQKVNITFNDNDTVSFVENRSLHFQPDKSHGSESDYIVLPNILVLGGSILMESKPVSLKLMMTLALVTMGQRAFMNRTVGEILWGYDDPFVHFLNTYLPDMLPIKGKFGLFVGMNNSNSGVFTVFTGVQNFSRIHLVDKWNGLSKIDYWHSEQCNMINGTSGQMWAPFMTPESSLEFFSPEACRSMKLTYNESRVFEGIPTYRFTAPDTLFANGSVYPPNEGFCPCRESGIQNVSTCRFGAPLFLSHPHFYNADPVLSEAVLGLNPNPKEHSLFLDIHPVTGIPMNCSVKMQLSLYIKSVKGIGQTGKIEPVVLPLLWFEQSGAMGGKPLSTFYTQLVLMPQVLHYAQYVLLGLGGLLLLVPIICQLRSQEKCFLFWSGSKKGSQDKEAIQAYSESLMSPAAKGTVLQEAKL

Activity change, negative = inhibition, inactive:
Cc1ccc(-c2nn(-c3ccccc3)cc2/C=C/C(=O)OCC(=O)NC2CC2)o1 -29.3%
COc1ccc(N2CCN(C(=O)Cc3csc(NC(=O)Nc4ccccc4OC)n3)CC2)cc1 -3.2%
O=C(c1cccc(Cl)c1)N1CCC2CC1c1cc(-c3ccccc3)ccc12 (stereo not drawn) -5.35%
CC(C)c1nnc(NC(=O)CCC(=O)N2CCN(C3c4ccccc4-c4ccccc43)CC2)s1 16.2%
O=C(Nc1ccc(-c2nc3ccccc3o2)cc1)c1cc(-n2cnnc2)ccc1Cl -3.42%
O=C(NC1CC1)c1ccc(CN(c2ccccc2)S(=O)(=O)c2ccccc2)cc1 -29.2%
CCC(C)(C)NC(=O)C(c1ccc(C)cc1)N(Cc1cccs1)C(=O)c1ccc2c(c1)OCCO2 (stereo not drawn) -5.45%
O=C(Nc1ccc(-c2nc3ccccc3o2)c(O)c1)c1cc(-n2cnnc2)ccc1Cl 2.5%
COc1ccc2c(c1)CC(C1(O)C(=O)N(C)c3ccccc31)C2=O (stereo not drawn) 75.3%
CCOc1ccc(C(=O)Nc2ccc(S(=O)(=O)N3C[C@@H]4C[C@@H](C3)c3cccc(=O)n3C4)cc2)cc1 -16.8%
COc1ccc(C2/C=C\CN(S(=O)(=O)c3ccc(C)cc3)CC(=O)N2Cc2ccc(F)cc2)cc1 (stereo not drawn) -5.93%
Cc1cccc(-c2ccc3c(c2)C2CC3CCN2C(=O)OCc2ccccc2)c1 (stereo not drawn) -7.63%
CCC(=O)Nc1ccc(Cl)c(NC(=O)c2cccc(OC)c2)c1 0.316%
O=C(c1ccc(S(=O)(=O)NCc2ccco2)cc1)N1CCN(Cc2ccccc2F)CC1 -13.8%
COc1ccc(NC(=O)CN2CCN(CC(=O)Nc3ccc(OC)c(OC)c3)CC2)cc1 -35.5%
Cc1ccc(-c2cc(C(=O)Nc3ccc(S(=O)(=O)Nc4onc(C)c4C)cc3)[nH]n2)c(O)c1 79%
CCOC(=O)Nc1ccc2c(c1)N(C(=O)C(C)N1CCCC1)c1ccccc1CC2 (stereo not drawn) 25.8%
CC(=O)Nc1ccc(S(=O)(=O)Nc2cc(C)c(-n3nc4ccccc4n3)cc2O)cc1 28.9%
CN(Cc1cc(Cl)cc(Cl)c1O)Cc1c(O)ccc2ccccc12 135%
COc1ccc(C(=O)N2CCN(c3ccc([N+](=O)[O-])c(NCCc4ccc(OC)c(OC)c4)c3)CC2)cc1 -12.2%
CC(=O)c1cccc(NC(=O)c2ccc3c(c2)CCN3S(=O)(=O)c2ccccc2)c1 -0.128%
O=C(CN1CCOCC1)Nc1nc(-c2ccc3c(c2)CCN3S(=O)(=O)c2ccccc2)cs1 118%
CNc1nc(-c2ccc3c(c2)CCN3C(=O)c2ccc(F)cc2)cs1 -14.7%
CCOC(=O)Nc1cccc(NC(=O)c2cc(OC)cc(OC)c2)c1 -50.1%
COc1ccc(CCN2CC(C(=O)NCc3cc(C(C)C)no3)CCC2=O)cc1 (stereo not drawn) 6.57%
Cc1ccc(-n2nc(C)c3c(C(=O)OCC(=O)N(C)C4CCS(=O)(=O)C4)cc(-c4ccccc4)nc32)cc1 (stereo not drawn) -0.532%
COc1ccccc1CNC(=O)C1CCN(C(=O)c2sccc2-n2cccc2)CC1 -31.5%
COCCN(C(=O)COC(=O)c1ccccc1Nc1ccccc1)c1c(N)n(Cc2ccccc2)c(=O)[nH]c1=O -34.6%
COc1ccccc1NC(=O)CN1CCN(CC(=O)Nc2ccc(C)c(F)c2)CC1 -39.7%
O=C(NCc1ccccc1Cl)C1CCN(C(=O)c2sccc2-n2cccc2)CC1 -19.4%
CCC(C)c1ccccc1N1CC(C(=O)N2CCN(S(=O)(=O)c3cccc([N+](=O)[O-])c3)CC2)CC1=O (stereo not drawn) 36.4%
COc1ccc(OC)c(CCNC(=O)c2ccc(NC3=NC4CS(=O)(=O)CC4S3)cc2)c1 (stereo not drawn) 2.45%
CS(=O)(=O)N1CCc2cc(-c3csc(NC(=O)Cc4ccccc4)n3)ccc21 13%
CCOC(=O)C1CCN(C(=O)Cn2cnc3sc(C)c(S(=O)(=O)N4CCC(C)CC4)c3c2=O)CC1 -14%
O=C1NCCOC(=O)[C@H](Cc2ccc(F)cc2)C/C=C\C[C@@H]1CC(=O)N(CCO)Cc1ccccc1 24.5%
Clc1ccc(Cn2nnc(-c3ccc(N4CCOCC4)cc3)n2)cc1 28.1%
CC(C)C(C(=O)OCC(=O)c1ccc2c(c1)NC(=O)CO2)N1C(=O)c2ccccc2C1=O (stereo not drawn) -3.1%
COCC(C)N1CC(O)=C(c2nc(-c3ccc(Cl)cc3)cs2)C1=N (stereo not drawn) -3.9%
